Assay [1] in a line: Cell Viability - LYMP2-023 (AID 975).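 Note: cellular ATP measured by luciferase luminescence as viability proxy; series mostly up to about 92 µM; plate controls were DMSO only for no effect and 92 µM tetraoctylammonium bromide control for full effect; nearly all actives have a fitted effect of over 55% in size.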 The gist of the method: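 CellTiter-Glo luminescence after 30 min at room temperature; decrease in intracellular ATP reflects toxicity. Cells: human lymphoblastoid line, 2500/well, 24 hr compound exposure at 37 C. AC50 fitted to standard Hill equation from concentration-response.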
A short description of assay [2]: Cell Viability - LYMP2-025 (AID 976).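 Note: series mostly up to about 92 µM; plate controls were DMSO only for no effect and tetraoctylammonium bromide control for full effect.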 The essentials:
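CellTiter-Glo luminescence (cellular ATP) after 24 h compound exposure at 37 C; LYMP2-025 human lymphoblastoid cells, 2500/well, complete medium. Tetraoctylammonium bromide positive control. AC50 by Hill equation fit of qHTS concentration-response.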

A short description of assay [3]: Cell Viability - LYMP2-002 (AID 977).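 Note: series mostly up to about 92 µM; plate controls were DMSO only for no effect and 92 µM tetraoctylammonium bromide for full effect.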 The gist of the method:
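Human lymphoblastoid cells (2500/well) in complete medium were preincubated 5 hr at 37 C, then exposed to compounds for 24 hr at 37 C. Intracellular ATP was read by CellTiter-Glo luminescence; AC50 came from Hill-equation concentration-response fits.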

The nature of assay [4]: Cell Viability - LYMP2-006 (AID 978). Note: series mostly up to about 92 µM; % is set by controls: 0 for no effect and ±100 for the full control effect; nearly all actives have a fitted effect of over 60% in size. The gist of the method: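 Human lymphoblastoid cells, 2500 per well, were preincubated 5 hr at 37 C, then exposed to compounds for 24 hr at 37 C in complete medium. Viability was read as intracellular ATP by CellTiter-Glo luminescence; AC50 from Hill-equation fits of qHTS concentration-response data.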
Assay [5] is described as follows: Cell Viability - LYMP2-007 (AID 979).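 Note: cells exposed to compound for 24 h before reading; 0% = DMSO only and the negative end = 92 µM tetraoctylammonium bromide; nearly all actives have a fitted effect of over 60% in size.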 The gist of the method:
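qHTS cytotoxicity: 2500 cells/well, 5 hr 37 C settle, compound 24 hr 37 C, CellTiter-Glo 30 min RT, luminescence. Decrease in ATP = toxicity. AC50 by standard Hill equation; tetraoctylammonium bromide positive control.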

Assay [6] can be described thus: Cell Viability - LYMP2-008 (AID 980). Note: % is set by controls: 0 for no effect and ±100 for the full control effect; nearly all actives have a fitted effect of over 60% in size. The gist of the method:
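Luminescent ATP read-out (CellTiter-Glo, 30 min RT) after 24 hr compound exposure at 37 C of human lymphoblastoid cells in complete medium. Decrease in ATP taken as cytotoxicity; AC50 derived by standard Hill fit of qHTS concentration-response data.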

Assay [7] is described as follows: Cell Viability - LYMP2-012 (AID 982).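 Note: cellular ATP by luciferase luminescence where a drop means cytotoxicity; cells exposed to compound for one day before reading; 0% = DMSO only and full loss = 92 µM tetraoctylammonium bromide; nearly all actives have a fitted effect of over 55% in size.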
A short description of assay [8]: Cell Viability - LYMP2-014 (AID 983).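 Note: series mostly up to about 92 µM; plate controls were DMSO only for no effect and 92 µM tetraoctylammonium bromide for full effect; nearly all actives have a fitted effect of over 50% in size.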 The essentials:
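2500 cells/well, 5 hr 37 C; cpd 24 hr 37 C, complete medium; CellTiter-Glo 30 min RT, luminescence; ATP loss = toxicity; AC50 via Hill eqn; tetraoctylammonium bromide positive control.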

The nature of assay [9]: Cell Viability - LYMP2-016 (AID 984). Note: % is set by controls: 0 for no effect and ±100 for the full control effect; nearly all actives have a fitted effect of over 55% in size. The gist of the method:
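Human lymphoblastoid cells (LYMP2-016), 2500/well in complete medium, preincubated 5 hr at 37 C, then compound-treated 24 hr at 37 C. Intracellular ATP read by CellTiter-Glo luminescence after 30 min at room temperature; AC50 from Hill-equation concentration-response fits.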

The nature of assay [10]: Cell Viability - LYMP2-018 (AID 985).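 Note: plate controls were DMSO only for no effect and tetraoctylammonium bromide at 92 µM for full effect; nearly all actives have a fitted effect of over 50% in size.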 The essentials:
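2500 cells/well; 5 hr 37 C; cmpd 24 hr 37 C, complete medium; CellTiter-Glo 30 min RT; luminescence. Tetraoctylammonium bromide positive control. AC50 via Hill fit.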

A short description of assay [11]: Cell Viability - LYMP2-020 (AID 986).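 Note: series mostly up to about 92 µM; plate controls were DMSO only for no effect and tetraoctylammonium bromide at 92 µM for full effect; nearly all actives have a fitted effect of over 55% in size.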 The essentials:
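qHTS, 2500 cells/well; 5 hr then 24 hr compound exposure, 37 C; CellTiter-Glo luminescence after 30 min RT; ATP decrease taken as cytotoxicity; AC50 via Hill equation; tetraoctylammonium bromide positive control.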

Assay [12] can be described thus: Cell Viability - LYMP2-024 (AID 988).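 Note: plate controls were DMSO only for no effect and 92 µM tetraoctylammonium bromide for full effect; nearly all actives have a fitted effect of over 60% in size.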 The essentials: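 ATP-based luminescence (CellTiter-Glo, 30 min RT) after 24 h compound exposure at 37 C of 2500 lymphoblastoid cells/well; decrease in ATP taken as cytotoxicity. qHTS concentration-response fitted to standard Hill equation for AC50.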
Assay [13] can be described thus: Cell Viability - LYMP2-026 (AID 989). Note: % is set by controls: 0 for no effect and ±100 for the full control effect; nearly all actives have a fitted effect of over 50% in size. The gist of the method: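 qHTS cytotoxicity: 2500 cells/well, 5 hr 37 C, compound 24 hr 37 C, CellTiter-Glo 30 min RT, luminescence. Tetraoctylammonium bromide positive control. AC50 via standard Hill fit.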
The nature of assay [14]: Cell Viability - LYMP1-002 - Assay at 24 hr (AID 993). Note: % is set by controls: 0 for no effect and ±100 for the full control effect. The gist of the method:
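CellTiter-Glo luminescence (intracellular ATP) after 24 h compound exposure, 37 C, in LYMP1-002 human lymphoblastoid cells; decreased ATP taken as cytotoxicity. AC50 from standard Hill fit of concentration-response curves.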

Assay [15] is described as follows: Cell Viability - LYMP1-002 - Assay at 40 hr (AID 994). The gist of the method:
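qHTS cytotoxicity; 2500 cells/well, 5 hr 37 C settle, compound 40 hr 37 C. CellTiter-Glo, 30 min RT, luminescence (ATP). Concentration-response, Hill fit → AC50. Pos. ctrl tetraoctylammonium bromide.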

The nature of assay [16]: qHTS Assay for Identification of Small Molecule Inducers of Hypoxia Response (AID 2120; active = well fitted curve in the direction sought with a large enough effect in the signal ratio, with a control signal flat, not every such curve was filed as active; the % refers to the signal ratio; note: 0% is about no effect). The essentials: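 Read-out: CCF4 FRET emission ratio 460nm/530nm (excitation 405nm), converted to %Activity, with AC50 fitted across a compound titration. ME-180 cells carried an HRE-driven beta-lactamase reporter; compound exposure 17 h, 37 degrees C.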
Assay [17] concerns the target Bile acid receptor (Homo sapiens) (UniProt Q96RI1). The assay is described as follows: qHTS assay for small molecule antagonists of farnesoid X receptor signaling (AID 588526; calls by dose curve; note: % is set by controls: 0 for no effect and ±100 for the full control effect). The essentials:
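Beta-lactamase reporter antagonist mode: HEK293T FXR-UAS-bla cells, titrated compound, CDCA stimulation, 16 h 37 C, CCF4 dye 2 h RT. Data normalized to CDCA 50 uM and DMSO; Hill-fit IC50.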

For assay [18] the target is unchanged. Description: qHTS assay for small molecule agonists of farnesoid X receptor signaling (AID 588527; calls by dose curve;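 note: series mostly up to about 77 µM; 0% = vehicle basal and 100% = reference agonist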). The conditions noted are these: HEK293T FXR-UAS-bla, beta-lactamase ratio, 16 h; activation: stronger effect = higher value. The gist of the method: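 Read-out: beta-lactamase reporter fluorescence with CCF4 substrate in GeneBLAzer FXR-UAS-bla HEK293T cells, after 16 h compound exposure at 37 C. Response scaled between DMSO basal (0%) and chenodeoxycholic acid at 100 uM (100%).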

The target in assay [19] is Vitamin D3 receptor (Homo sapiens) (UniProt P11473). The assay is described as follows: qHTS assay for small molecule antagonists of vitamin D receptor signaling (AID 588541; calls by dose curve;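 note: receptor activated by calcitriol during compound treatment; series mostly up to about 77 µM; % is set by controls: 0 for no effect and ±100 for the full control effect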). The gist of the method: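 Antagonist-mode beta-lactamase reporter assay: HEK293T VDR-UAS-bla cells were exposed to titrated compound alongside 1-alpha,25-dihydroxyvitamin D3 at 3 nM final for 16 h. Values were normalized to the 50 nM agonist control and DMSO basal, with IC50 and efficacy from Hill equation fits.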
Vitamin D3 receptor (Homo sapiens), sequence (P11473 whole entry, looked up): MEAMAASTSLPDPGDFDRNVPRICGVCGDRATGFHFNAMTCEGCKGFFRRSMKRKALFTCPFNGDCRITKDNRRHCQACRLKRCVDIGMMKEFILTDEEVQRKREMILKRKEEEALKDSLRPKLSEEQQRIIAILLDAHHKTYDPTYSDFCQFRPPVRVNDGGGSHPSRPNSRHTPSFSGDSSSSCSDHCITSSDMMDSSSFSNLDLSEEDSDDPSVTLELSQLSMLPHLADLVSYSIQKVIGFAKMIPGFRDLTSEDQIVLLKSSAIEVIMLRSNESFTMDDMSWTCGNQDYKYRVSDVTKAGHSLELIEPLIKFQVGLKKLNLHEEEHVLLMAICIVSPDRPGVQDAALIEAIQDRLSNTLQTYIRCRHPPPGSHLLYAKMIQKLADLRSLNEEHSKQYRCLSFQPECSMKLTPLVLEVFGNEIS

Assay [20] shares this target. The assay is described as follows: qHTS assay for small molecule agonists of vitamin D receptor signaling (AID 588543; calls by dose curve;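 note: 0% = DMSO basal and 100% = reference agonist control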). The essentials:
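GeneBLAzer VDR-UAS-bla HEK293T cells in 2% charcoal-stripped FBS medium were dosed with compound titrations for 16 h at 37 °C; CCF4 β-lactamase readout (405 nm ex, 460/530 nm em). EC50 and efficacy from Hill fits, normalized to 50 nM calcitriol (100%) and DMSO (0%).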

Assay [21] can be described thus: qHTS assay for small molecule agonists of retinoid X receptor alpha signaling (AID 588544; calls by dose curve;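 for activation: 0% = DMSO basal wells and 100% = reference agonist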). The note with it: HEK293T RXRa-UAS-bla, beta-lactamase reporter, 18 h; 530 nm emission.
The target of assay [22] is Retinoic acid receptor RXR-alpha (Homo sapiens) (UniProt P19793). The assay is described as above.
Retinoic acid receptor RXR-alpha (Homo sapiens), sequence (P19793 whole entry, looked up): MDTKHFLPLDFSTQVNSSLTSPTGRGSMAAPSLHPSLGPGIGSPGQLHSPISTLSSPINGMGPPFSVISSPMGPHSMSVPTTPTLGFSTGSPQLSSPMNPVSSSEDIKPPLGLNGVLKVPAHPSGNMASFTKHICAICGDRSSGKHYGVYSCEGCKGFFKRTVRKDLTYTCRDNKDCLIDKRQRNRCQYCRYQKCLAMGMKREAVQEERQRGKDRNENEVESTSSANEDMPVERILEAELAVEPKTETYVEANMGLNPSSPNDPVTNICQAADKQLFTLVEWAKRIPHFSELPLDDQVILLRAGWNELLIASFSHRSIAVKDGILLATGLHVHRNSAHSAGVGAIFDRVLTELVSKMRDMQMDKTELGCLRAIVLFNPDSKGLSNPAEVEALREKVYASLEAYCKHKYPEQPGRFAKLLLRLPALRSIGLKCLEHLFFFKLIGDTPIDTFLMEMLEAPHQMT

The values below come from PubChem BioAssay (NCATS).

Records with an inconclusive call do not appear. Activity calls are given as the source filed them. Unless noted, calls come from the whole dose curve; as a rule, active = well fitted cell-killing curve with a large enough effect; inconclusive = small, poorly fitted or top-dose-only effect; inactive = flat fitted curve, though single readings scatter.

Bile acid receptor (Homo sapiens), sequence (Q96RI1 whole entry, looked up): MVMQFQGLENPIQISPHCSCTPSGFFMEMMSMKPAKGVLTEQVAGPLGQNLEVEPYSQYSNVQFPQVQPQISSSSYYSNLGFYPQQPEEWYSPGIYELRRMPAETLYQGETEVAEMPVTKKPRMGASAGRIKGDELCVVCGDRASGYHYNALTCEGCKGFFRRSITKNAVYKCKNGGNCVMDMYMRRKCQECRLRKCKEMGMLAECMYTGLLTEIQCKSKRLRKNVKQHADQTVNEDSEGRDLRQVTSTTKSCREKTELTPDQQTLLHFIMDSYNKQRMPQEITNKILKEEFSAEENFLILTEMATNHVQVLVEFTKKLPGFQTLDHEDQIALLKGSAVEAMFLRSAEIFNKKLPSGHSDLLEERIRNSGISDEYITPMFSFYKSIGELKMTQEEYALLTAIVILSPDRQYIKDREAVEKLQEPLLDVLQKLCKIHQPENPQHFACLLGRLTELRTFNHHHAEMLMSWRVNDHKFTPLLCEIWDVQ

Regarding `O=Cc1ccccc1`, the compound was classed as inactive in [1], in assay [2], in assay [3], in assay [4], in assay [5] and in [6]. The compound was classed as inactive in assay [7], in assay [8], in assay [9], in [10], in [11] and in assay [12]. Further, the compound was called inactive in assay [13], in assay [14], in [16], in [19] and in assay [22]. Also, the Potency result in [15], in [17] and in assay [20] was “inactive” in each case. For the same compound, the activation in [18] is -1.64% (inactive). In assay [21], this compound yielded a max response of 10.9%.
